Bioassay records from PubChem.
KDM4E inh: inhibitors of human JMJD2E histone demethylase; 1.6% of 230,000 active; B2RXH2; Potency, µM (doses to about 57.1 µM), most hits filed as inhibitors; JMJD2E catalytic domain, FDH-coupled NADH fluorescence (FDH is formaldehyde dehydrogenase); also: nearly all actives have a fitted effect of over 50% in size
PNC inhibitor: blocks assembly of the perinucleolar compartment; 3.1% of 140,000 active; PC3M PTB-GFP, PNC prevalence imaging, 16 h; stronger effect = lower value; activity change (PNC), negative = inhibition, % at 10 µM;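 active = readout at or below -70, meaning at least 70% loss of cells showing the perinucleolar compartment, a nuclear body marking cancer cells; inconclusive = readout between -30 and a set limit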
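Read-out is percentage of cells bearing a perinucleolar compartment, from automated 20x imaging of fixed, Hoechst-stained PC3M PTB-GFP cells. Cells were seeded 4 h, then exposed 16 h to compound (23 nl of library stock) in duplicate plates.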
HPGD inh: inhibitors of human 15-hydroxyprostaglandin dehydrogenase (HPGD); P15428; purified HPGD, NADH fluorescence kinetic, PGE2 substrate; Potency, µM, hits mostly inhibitors; 4.3% of 150,000 active; AID 894
Target sequence (P15428 whole entry, looked up): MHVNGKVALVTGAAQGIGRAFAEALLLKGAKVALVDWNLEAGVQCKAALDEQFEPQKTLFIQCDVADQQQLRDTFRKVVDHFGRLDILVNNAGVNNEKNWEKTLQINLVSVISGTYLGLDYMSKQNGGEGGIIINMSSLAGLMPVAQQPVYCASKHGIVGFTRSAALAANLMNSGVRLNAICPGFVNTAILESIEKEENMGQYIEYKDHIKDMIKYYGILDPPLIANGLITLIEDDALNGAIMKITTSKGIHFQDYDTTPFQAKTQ
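NADH formation kinetics: reaction with 30 uM PGE2 and 1 mM NAD+ (final), 20 nM enzyme, Tris-HCl pH 8 with Tween 20, after 15 min compound preincubation at room temperature. Fluorescence change, last versus first of five reads.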
ALDH1A1 block: blocks purified human ALDH1A1 activity; Purified ALDH1A1, NADH fluorescence, propionaldehyde substrate; Potency, µM (highest dose often 75.3 µM), actives largely listed as inhibitors; 7.3% of 220,000 active
Of the large screens only hits and unclear results are named; the others gave an inactive call; ! = not confirmed by another sample. Hits are enriched below; roughly 11% of the tested compounds scored in any of these assays. Unless noted, calls follow the shape of the dose curve; as a rule, active = well fitted inhibition curve with a large enough effect (not every such curve was filed as active); inconclusive = small, poorly fitted or top-dose-only effect, or another doubt; inactive = no such curve, though single readings can be large or run the other way.

CC1(C)OC(c2ccccc2)=C/C(=C\C=N\NC(=O)c2ccncc2)O1	KDM4E inh 22µM (no result: PNC inhibitor, HPGD inh, ALDH1A1 block)
O=C(COC(=O)c1ccc2ccccc2n1)Nc1ncc(C(F)(F)F)cc1Cl	none
COc1cc(C(=O)N2CCN(c3cccc(C)c3C)CC2)cc(OC)c1OC	PNC inhibitor -122
O=CN/N=C/c1c(O)ccc2ccccc12	KDM4E inh 11µM (no result: PNC inhibitor, HPGD inh, ALDH1A1 block)
CCOC(=O)CN1C(=O)C2(OCCCO2)c2ccccc21	ALDH1A1 block 8.9µM
COc1cc2[nH]c(=S)n(Cc3ccco3)c(=O)c2cc1OC	ALDH1A1 block 0.79µM
N[C@@H](Cc1ccnnc1)C(=O)O	none (no result: KDM4E inh, PNC inhibitor)
O=C(COC(=O)C1(c2ccccc2F)CCCC1)Nc1ncc(C(F)(F)F)cc1Cl	PNC inhibitor -109.0, ALDH1A1 block inconclusive
CSc1nccc(Oc2ccc(C#N)cc2)n1	none
CCc1ccc(C(=O)NN(C(=O)c2ccc(CC)cc2)C(C)(C)C)cc1	HPGD inh 25µM
CCc1cccc(C)c1NC(=O)COC(=O)CNS(=O)(=O)/C=C/c1ccccc1	ALDH1A1 block inconclusive
Cc1ccc(C(c2nnnn2Cc2cccs2)N2CCN(Cc3ccc4c(c3)OCO4)CC2)cc1 (configuration not stated)	ALDH1A1 block 10µM
CC(=O)N[C@@H](CS)C(=O)O	KDM4E inh 25.1µM!, PNC inhibitor inconclusive
COc1ccc(/C(O)=C2\C(=O)C(=O)N(CCN(C)C)C2c2cc(OC)c(OC)c(OC)c2)c(C)c1 (configuration not stated)	ALDH1A1 block 28µM
COc1cc(/C=C/c2ccc3cccc(OC)c3n2)c(OC(C)=O)c([N+](=O)[O-])c1	none
COC(=O)CSc1nc(C)c2c(n1)CCCC2	none (no result: PNC inhibitor, HPGD inh)
CC(C)(C)c1ccc(COn2ccnc2)cc1	none (no result: PNC inhibitor, HPGD inh)
CCNC(=O)/C(=C/c1ccco1)NC(=O)/C=C/c1ccccc1	HPGD inh 18µM, ALDH1A1 block inconclusive
CCOC(=O)C1=C(NC(=S)NC(=O)c2ccccc2)c2ccccc2CC1C(C)C (configuration not stated)	PNC inhibitor -96.1, ALDH1A1 block 15µM
CC(=O)NC(Nc1c(C)n(C)n(-c2ccccc2)c1=O)C(Cl)(Cl)Cl (configuration not stated)	none (no result: PNC inhibitor, HPGD inh)
CCN(CC)S(=O)(=O)c1cccc(-c2n[nH]c(=S)n2/N=C/c2ccc(OC(F)F)cc2)c1	HPGD inh 3.16µM, ALDH1A1 block inconclusive
Cc1cccc(Cn2cnc3c(nnn3Cc3ccccc3F)c2=O)c1	HPGD inh 16µM
Cc1ccc(NC(=O)CCCSc2ccccc2)cc1S(=O)(=O)N1CCOCC1	none (no result: PNC inhibitor, HPGD inh)
CCOC(=O)c1ccc(N=C2SC(C(=O)NC)CC(=O)N2Cc2ccc(F)cc2)cc1 (configuration not stated)	none (no result: PNC inhibitor, HPGD inh)
COc1ccc(NC(=S)NNC(=O)c2ccc(S(=O)(=O)N3CCOCC3)cc2)cc1	ALDH1A1 block inconclusive (no result: PNC inhibitor, HPGD inh)
C=CCOC(=O)N[C@@H](Cc1ccccc1)/C(C(=O)OC)=C(\C)NCc1ccccc1	ALDH1A1 block inconclusive (no result: PNC inhibitor)
OCCC1CN(Cc2cccn2-c2cccnc2)CCN1Cc1ccc(F)cc1 (configuration not stated)	none (no result: PNC inhibitor, HPGD inh)
CN(Cc1ccc(Cl)s1)C(=O)CCl	ALDH1A1 block 0.35µM (no result: PNC inhibitor, HPGD inh)
CCO/N=C/C1=C(O)C(C(=O)OC)C(C)(C)CC1=O (configuration not stated)	ALDH1A1 block inconclusive (no result: PNC inhibitor, HPGD inh)
O=C(c1ccncc1)N1CCC2(CCCN(Cc3nccs3)C2)CC1	none (no result: KDM4E inh, PNC inhibitor)
CCOC(=O)c1ccc(NC(=O)CC2Sc3ncnn3C2=O)cc1 (configuration not stated)	KDM4E inh 1.8µM, PNC inhibitor inconclusive, HPGD inh 16µM, ALDH1A1 block 1µM
COC(=O)c1sc(S(=O)(=O)NCc2cccs2)c(C(=O)OC)c1C	PNC inhibitor -111, ALDH1A1 block 14µM
Cc1cc(N2CCC(C)CC2)nc(SCC(=O)c2ccccc2)n1	PNC inhibitor -118.9, ALDH1A1 block 14.1µM
Cc1ccc(C2CC(=O)Oc3cc(O)ccc32)cc1 (configuration not stated)	none
Fc1ccc(-c2csc(/C=C/c3ccc4c(c3)OCO4)n2)cc1	KDM4E inh inconclusive, HPGD inh inconclusive, ALDH1A1 block inconclusive
CS(=O)(=O)c1ccc(C(=O)Nc2ccc(N3CCOCC3)cc2)c(Cl)c1	none (no result: PNC inhibitor, HPGD inh)
COc1ccc(NC(=O)c2ccccc2[N+](=O)[O-])cc1	none
COC(=O)C(Cc1ccc(O)cc1)NC(=O)c1ccccc1OC (configuration not stated)	ALDH1A1 block 28µM
CC(=O)OC1CC[C@@]2(C)C(CC[C@@]3(C)C2CC=C2C4CC(C)(C)CC[C@]4(C)CC[C@@]23C)C1(C)C (some centres not stated)	none (no result: PNC inhibitor)
Cc1cccc(CNc2cc(-c3c(C)noc3C)ncn2)c1	none (no result: KDM4E inh, PNC inhibitor, HPGD inh)
Nc1nc(-c2c[nH]c3ccccc23)cs1	KDM4E inh inconclusive, ALDH1A1 block 7.9µM
Cc1ccccc1OCC(=O)NC(=S)Nc1ccc2c3c(cccc13)CC2	none
COc1ccc(N2C(=O)CSC23C(=O)N2CCCc4cccc3c42)cc1 (configuration not stated)	ALDH1A1 block 11µM
O=C(C1CCC(CNS(=O)(=O)c2cccc3nsnc23)CC1)N1CC=C(c2ccccc2)CC1 (configuration not stated)	HPGD inh 15.8µM, ALDH1A1 block 17.8µM
O=c1cnc2cncnc2n1Cc1ccccc1	ALDH1A1 block 4µM (no result: KDM4E inh, PNC inhibitor, HPGD inh)
